TcdB GH inh: TcdB glycohydrolase inhibition; P18177; TcdB glycohydrolase enzymatic assay, plate reader; inhibition, % at 9.99 µM; actives 0.24% (n = 350,000); AID 652162; in the data active = inhibition above about 10%
Target sequence (P18177 whole entry, looked up): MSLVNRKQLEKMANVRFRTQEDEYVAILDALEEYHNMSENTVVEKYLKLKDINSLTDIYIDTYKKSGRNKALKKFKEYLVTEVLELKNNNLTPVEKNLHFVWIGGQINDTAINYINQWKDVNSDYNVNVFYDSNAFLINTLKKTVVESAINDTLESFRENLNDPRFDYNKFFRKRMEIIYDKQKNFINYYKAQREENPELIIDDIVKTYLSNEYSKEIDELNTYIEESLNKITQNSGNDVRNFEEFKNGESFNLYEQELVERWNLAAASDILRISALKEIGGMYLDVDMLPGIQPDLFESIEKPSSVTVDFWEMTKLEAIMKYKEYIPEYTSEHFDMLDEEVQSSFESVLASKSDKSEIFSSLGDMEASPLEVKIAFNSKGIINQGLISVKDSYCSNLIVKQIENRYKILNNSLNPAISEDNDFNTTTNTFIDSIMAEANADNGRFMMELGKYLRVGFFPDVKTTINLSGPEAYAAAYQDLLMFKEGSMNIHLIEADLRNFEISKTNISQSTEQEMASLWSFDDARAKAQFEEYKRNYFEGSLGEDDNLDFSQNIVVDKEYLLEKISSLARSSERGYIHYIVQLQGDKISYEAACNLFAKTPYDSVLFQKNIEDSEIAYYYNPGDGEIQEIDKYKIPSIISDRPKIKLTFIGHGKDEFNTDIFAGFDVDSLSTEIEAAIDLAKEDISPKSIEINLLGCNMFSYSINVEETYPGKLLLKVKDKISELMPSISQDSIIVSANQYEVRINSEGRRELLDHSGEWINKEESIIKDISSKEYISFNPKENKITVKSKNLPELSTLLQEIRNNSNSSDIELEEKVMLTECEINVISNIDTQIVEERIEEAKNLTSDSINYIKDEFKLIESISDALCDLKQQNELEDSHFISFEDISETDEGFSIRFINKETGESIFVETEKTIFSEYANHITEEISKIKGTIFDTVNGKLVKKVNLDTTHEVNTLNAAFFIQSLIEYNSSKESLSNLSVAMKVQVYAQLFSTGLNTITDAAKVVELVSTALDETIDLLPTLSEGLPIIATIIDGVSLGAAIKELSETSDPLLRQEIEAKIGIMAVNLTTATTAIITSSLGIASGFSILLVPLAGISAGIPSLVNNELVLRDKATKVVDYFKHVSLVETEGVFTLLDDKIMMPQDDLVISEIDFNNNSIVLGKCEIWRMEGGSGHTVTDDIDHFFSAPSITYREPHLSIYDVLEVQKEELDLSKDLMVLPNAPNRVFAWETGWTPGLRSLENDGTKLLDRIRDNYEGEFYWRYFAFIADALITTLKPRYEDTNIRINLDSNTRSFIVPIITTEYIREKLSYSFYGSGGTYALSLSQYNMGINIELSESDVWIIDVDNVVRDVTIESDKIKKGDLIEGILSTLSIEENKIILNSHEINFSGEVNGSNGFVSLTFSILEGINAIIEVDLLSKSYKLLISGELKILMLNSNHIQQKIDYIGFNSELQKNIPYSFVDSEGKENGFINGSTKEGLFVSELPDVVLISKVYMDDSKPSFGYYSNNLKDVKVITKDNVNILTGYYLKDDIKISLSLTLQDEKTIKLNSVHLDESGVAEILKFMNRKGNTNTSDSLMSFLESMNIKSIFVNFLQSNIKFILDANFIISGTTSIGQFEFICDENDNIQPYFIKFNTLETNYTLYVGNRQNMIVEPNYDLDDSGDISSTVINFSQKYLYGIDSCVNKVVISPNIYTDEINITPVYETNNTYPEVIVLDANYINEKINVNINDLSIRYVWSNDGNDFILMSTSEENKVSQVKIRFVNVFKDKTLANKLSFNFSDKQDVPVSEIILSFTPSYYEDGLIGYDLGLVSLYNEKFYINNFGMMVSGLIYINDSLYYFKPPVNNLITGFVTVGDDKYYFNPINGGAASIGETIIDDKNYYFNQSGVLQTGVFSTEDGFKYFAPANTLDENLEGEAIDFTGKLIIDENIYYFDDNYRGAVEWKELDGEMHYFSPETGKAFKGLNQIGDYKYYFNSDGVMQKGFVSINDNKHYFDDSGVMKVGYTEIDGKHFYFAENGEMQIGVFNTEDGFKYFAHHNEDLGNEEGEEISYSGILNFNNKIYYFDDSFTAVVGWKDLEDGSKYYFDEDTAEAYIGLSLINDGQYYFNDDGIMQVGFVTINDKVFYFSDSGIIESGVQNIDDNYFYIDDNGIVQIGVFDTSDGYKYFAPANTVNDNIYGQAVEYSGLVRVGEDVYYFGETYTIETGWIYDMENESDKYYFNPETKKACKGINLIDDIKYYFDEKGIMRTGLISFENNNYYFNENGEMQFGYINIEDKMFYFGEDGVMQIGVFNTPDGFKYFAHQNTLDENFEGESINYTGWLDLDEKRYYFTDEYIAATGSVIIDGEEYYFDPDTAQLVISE
PfHsp40 yeast: rescue of PfHsp40-mediated yeast toxicity; S. cerevisiae expressing PfHsp40, growth rescue, ATP luminescence; AID 504582; growth rescue, % at 12.5 µM; actives 0.68% (n = 340,000); in the data active = growth rescue above about 28%, passing the limit was not always enough; inconclusive = no clear call, values can overlap the other calls;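 note: yeast W303a lacking pdr1 and pdr3 grown in galactose medium; growth measured after three days at 30 °C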
FadD28 binding: blocks FadD28 binding to the bisubstrate probe; actives 0.22% (n = 360,000); inhibition, % at 12.5 µM; fluorescence polarization; AID 588549; in the data active = inhibition above about 8.5%, passing the limit was not always enough; inconclusive = no clear call, values can overlap the other calls
Yp Topo-I inh: Y. pestis Topo-I inhibition via cleavage products. actives 0.064% (n = 360,000). Y. pestis Topo-I cleavage product accumulation, plate reader. AID 504884. activity, % at 10 µM; in the data active = activity above about 50%, passing the limit was not always enough; inconclusive = no clear call, values can overlap the other calls
PrP 5UTR inh: suppresses PrP 5' UTR mRNA reporter expression; AID 488862; actives 0.35% (n = 340,000); cell-based PrP 5' UTR mRNA reporter, plate reader; inhibition, % (test concentration not listed); in the data active = inhibition above about 52%; note: 0 = median of the neutral control wells
Mtb BioA inh: blocks M. tuberculosis BioA enzyme activity. purified M. tuberculosis BioA enzyme, plate reader. inhibition, % at 9.99 µM. actives 0.096% (n = 360,000); in the data active = inhibition above about 40%; inconclusive = no clear call, values can overlap the other calls
PrP UTR cherry: prion 5' UTR mRNA inhibition, cherry-pick retest. cell-based prion protein 5' UTR reporter, plate reader. inhibition, % at 2.5 µM. AID 504592. shares compounds with PrP 5UTR inh. actives 48% (n = 1,100); in the data active = inhibition above about 54%; inconclusive = no clear call, values can overlap the other calls
Active calls of the source: *; ? = inconclusive; nt = no result shown; ! = not active in a repeat. Rows were chosen to be rich in hits. Some 1.2% of all compounds tested hit in one or more screens of this group.

SMILES	TcdB GH inh	PfHsp40 yeast	FadD28 binding	Yp Topo-I inh	PrP 5UTR inh	Mtb BioA inh	PrP UTR cherry
COc1ccc(C(=O)Nc2nc3ccccc3s2)c(OC)c1	1	0	-7	1	95*	0	95*
O=C(NCc1ccc(Cl)cc1)C1CCN(S(=O)(=O)c2cccnc2)CC1	-7	0	-5	-2	-8	0	nt
O=C(CC1CC1)Nc1ccc2c(c1)[C@@H]1C[C@H](CC(=O)NC3CCCCC3)O[C@H](CO)[C@@H]1O2	0	nt	nt	nt	nt	0	nt
Cn1c(=O)c2c([nH]c(=S)n2CCCc2ccccc2)n(C)c1=O	9	0	-3	6	-35	-1	nt
N=c1c2c(n(Cc3ccc([N+](=O)[O-])cc3)c3c1CCC3)CCCC2	2	0	-3	-8	80*	nt	-2
Cc1nnc(SCC(=O)Nc2cc(-c3cc(C)c(C)cc3C)nn2-c2ccccc2)s1	1	3	-5	37	59*	nt	-9
O=C(CN1CCOCC1)N[C@H]1CC[C@H](CCNC(=O)C2CCC2)O[C@@H]1CO	-1	nt	nt	nt	nt	-1	nt
CCCNC(=O)C[C@H]1CC[C@H]2[C@H](COc3ccc(NC(=O)c4ccccc4)cc3C(=O)N2C)O1	nt	nt	nt	nt	nt	-1	nt
Cc1ccccc1-c1cnc2c(c1)C(=O)N([C@H](C)CO)C[C@H](C)[C@H](CN(C)C(=O)c1cccnc1)O2	2	nt	nt	nt	nt	0	nt
O=C1OCCN1C(=O)[C@H]1[C@H](c2ccccc2)C(c2ccc(F)cc2)=NN1c1ccc(Br)cc1	-1	-3	-1	-14	67*	-1	-10
NC(=O)c1cn(C2OC(CO)C(O)C2O)c2ncnc(N)c12 (stereo not given)	1	-2	-2	-1	88*	-1	97*
C[C@@H]1CN([C@@H](C)CO)C(=O)c2cc(NC(=O)C3CC3)ccc2O[C@@H]1CN(C)Cc1ccncc1	0	nt	nt	nt	nt	-2	nt
Cc1ccc(C(c2nnnn2CC2CCCO2)N2CCN(Cc3ccccc3)CC2)cc1 (stereo not given)	1	0	0	29	67*	nt	2
Cc1ccc(C(=O)/C=C/Nc2ccccn2)cc1	nt	0	-1	-4	76*	nt	62*
O=C(CN1CCOCC1)NCC[C@H]1CC[C@@H](NC(=O)Nc2ccccc2)[C@@H](CO)O1	-2	nt	nt	nt	nt	1	nt
CO[C@@H]1CN(C)C(=O)c2cc(NC(=O)Nc3c(C)noc3C)ccc2OC[C@H](C)N(CCC(F)(F)F)C[C@H]1C	0	nt	nt	nt	nt	0	nt
CO[C@@H]1CN(C)C(=O)c2cc(NC(=O)Nc3ccccc3)ccc2OC[C@@H](C)N(C(=O)Nc2c(C)noc2C)C[C@@H]1C	0	nt	nt	nt	nt	-1	nt
CCOC(=O)c1c(-c2cccs2)csc1NC(C)=O	nt	-1	-1	16	-17	nt	nt
N#C[C@H]1[C@H](c2ccc(C3=CCCCC3)cc2)[C@@H](CO)N1C(=O)c1cccc(F)c1	-1	nt	nt	nt	nt	0	nt
O=C(NNC(=O)c1ccc(Cl)c(Cl)c1)c1cccnc1	1	0	-3	0	-19	-1	nt
O=C(Nc1ccc(-c2nc3ccccc3s2)cc1)C1=COCCO1	nt	-1	1	-9	73*	-1	66*
O=C(CSc1ncn[nH]1)Nc1ncc(C(F)(F)F)cc1Cl	1	-1	-1	8	75*	nt	-11
CNC[C@H]1Oc2c(NC(=O)Nc3c(C)noc3C)cccc2C(=O)N([C@H](C)CO)C[C@@H]1C	-1	nt	nt	nt	nt	-1	nt
CCOc1ccc(C(=O)O/N=C(\N)c2ccccn2)cc1	1	-7	-1	-7	84*	-2	92*
Cc1ccc2nc3sc(C(=O)N4CCOCC4)c(N)c3cc2c1	nt	-1	-4	6	86*	1	69*
SMILES	TcdB GH inh	PfHsp40 yeast	FadD28 binding	Yp Topo-I inh	PrP 5UTR inh	Mtb BioA inh	PrP UTR cherry
CCN(CC)C(=O)C1CCCN(c2ccc([N+](=O)[O-])cc2[N+](=O)[O-])C1 (stereo not given)	1	-1	1	4	70*	nt	-13
S=C(NCCSCc1ccc(Cl)cc1Cl)Nc1ccccc1	nt	5	-1	1	-3	-2	nt
COc1ccccc1-c1nnc2sc(-c3cc4ccccc4o3)nn12	nt	0	-5	22	54*	0	64*
Cc1cnc(NC(=O)c2ccc3c(c2)OCCO3)s1	0	0	1	1	81*	0	73*
CCC(=O)N[C@@H]1C=C[C@H](CC(=O)NCc2cc(F)cc(F)c2)O[C@@H]1CO	0	nt	nt	nt	nt	-2	nt
CC1CC(C)(O)CC(C(O)CC2CC(=O)NC(=O)C2)C1=O (stereo not given)	0	20	0	7	64*	nt	61*
COc1cc2c(cc1OC)C(Cc1ccc(O)cc1)NCC2 (stereo not given)	2	-1	-4	9	-24	-1	nt
C[C@H]1CN([C@@H](C)CO)C(=O)Cc2cc(NS(=O)(=O)c3cn(C)cn3)ccc2O[C@H]1CN(C)S(=O)(=O)c1ccc(F)cc1	1	nt	nt	nt	nt	nt	nt
CCOc1ccc(CN2C(=O)c3ccccc3C2=O)cc1C(=O)NC1CC(C)(C)NC(C)(C)C1	1	2	-13	-3	85*	1	-13
O=C(NCCCNCc1ccccc1)c1ccccn1	-2	0	-2	-1	62*!	0	-7
CCOC(=O)C1=CN(Cc2cccc(-c3cccnc3)c2)S(=O)(=O)N(CC)C1C (stereo not given)	3	0	-4	39	-13	2	nt
CNc1nc2c(C)cccn2c(=O)c1C=NCc1ccccc1	nt	-1	-2	1	78*	-1	4
CCOC(=O)C(C)Oc1cccc2c(=O)n(CC(=O)NCc3ccc(F)cc3)ccc12 (stereo not given)	0	-1	0	5	79*	3	91*
CC(C)c1nnc(NC(=O)c2ccc3c(c2)OCO3)s1	1	-2	-2	0	54*	nt	?
O=C(O)c1cc(S(=O)(=O)N2CCOCC2)c(Sc2ccccn2)cc1Sc1ccccn1	nt	0	1	1	69*	nt	16
CCOc1cc(/C=C2/C(=O)NN(c3cccc(Cl)c3)C2=O)ccc1O	-1	-1	3	-9	-21	0	nt
O=C(O)C[C@H]1CC[C@H](NC(=O)Nc2ccccc2)[C@H](CO)O1	1	nt	nt	nt	nt	-2	nt
CCCN1C=CC(=C2C(=O)c3ccccc3C2=O)C=C1	nt	-1	2	12	93*	-1	96*
O=C(Nc1ccc([N+](=O)[O-])cc1)C(=O)Nc1cccc(C(=O)O)c1	-1	-1	-1	5	88*	-2	92*
COC(=O)C[C@@H]1C[C@H]2c3cc(NC(=O)NC4CCCC4)ccc3O[C@H]2[C@@H](CO)O1	1	nt	nt	nt	nt	1	nt
CC[C@@H](C)[C@H](C(CC(=O)N1CCCC1[C@@H](OC)[C@H](C)C(=O)N[C@H](Cc1ccccc1)c1nccs1)OC)N(C)C(=O)[C@H](NC(=O)[C@@H](C(C)C)N(C)C)C(C)C (stereo not given in full)	2	-1	-1	23	56*	nt	92*
